# Records with an inconclusive call do not appear. Activity calls are given as the source filed them. The calls were made as follows, unless noted: active = hit-call score of the fitted dose curve at least 0.9, where 1 is the maximum; inactive = score below 0.9.
# Experiments:
# [1] = biological target: Nuclear respiratory factor 1 (Homo sapiens) (UniProt Q16656); test: ATG_NRF1_CIS: Attagene CIS-FACTORIAL HepG2 Assay for human Nuclear Respiratory Factor 1 (NRF1) Orphan Gene (AID 2282987); details: HepG2 NRF1 cis-element reporter, Attagene multiplex; actives raise or lower the signal
# Outline: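 Fluorescence intensity of labelled reporter cDNA fragments, resolved by capillary electrophoresis, served as readout for NRF1 cis-element activity. Transiently transfected HepG2 cells were dosed for 24 hours; activity in either direction was fitted against DMSO negative control.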
# [2] = ATG_NFI_CIS: Attagene CIS-FACTORIAL HepG2 Assay for human Nuclear Factor I (NFI) (AID 2282989); details: HepG2 cis-regulatory reporter, NFI response element transcription; actives raise or lower the signal
# Outline: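 Reporter transcription driven by endogenous transcription factors in HepG2 cells; 24 h treatment. Quantitation by labelled RT-PCR fragments on capillary electrophoresis, gain- or loss-of-signal relative to DMSO.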
# [3] = biological target: Myc proto-oncogene protein (Homo sapiens) (UniProt P01106); test: ATG_Myc_CIS: Attagene CIS-FACTORIAL HepG2 Assay for human Myelocytomatosis (Myc) Proto-Oncogene Transcription Factor (AID 2282990); details: HepG2, Attagene cis-reporter transcription factor activity; actives raise or lower the signal
# Outline: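 Transiently transfected HepG2 cells bearing cis-promoter reporter units for endogenous transcription factors; 24 h exposure. Reporter mRNA measured by RT-PCR, 6-FAM primer extension, HpaI cut and capillary electrophoresis; bidirectional fit relative to DMSO.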
# [4] = ATG_NF_kB_CIS: Attagene CIS-FACTORIAL HepG2 Assay for human Nuclear Factor Kappa B (NF-kB) (AID 2282991); details: HepG2 Attagene cis-factorial NF-kB reporter mRNA; actives raise or lower the signal
# Outline: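 Endogenous transcription factor activity in HepG2 was captured via cis-regulated reporter constructs; after 24 h dosing, reporter mRNA was reverse-transcribed, amplified, fluorescently labelled and sized by capillary electrophoresis, with activity fitted bidirectionally relative to DMSO.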
# [5] = ATG_NRF2_ARE_CIS: Attagene CIS-FACTORIAL HepG2 Assay for human Nuclear Factor Erythroid 2 Related Factor 2 (NFR2) response to Antioxidant Response Elements (ARE) (AID 2282992); details: HepG2 Attagene ARE/NRF2 reporter, transcription factor activity; actives raise or lower the signal;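 as to AC50: reporter mRNA level measured by RT-PCR and capillary electrophoresis fluorescence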
# Outline: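 Readout: reporter mRNA quantified by RT-PCR plus FAM-labelled primer extension, HpaI digestion and capillary electrophoresis, 24 h after dosing transfected HepG2 cells. Gain or loss of signal is fitted bidirectionally against DMSO baseline.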
# [6] = BSK_3C_TissueFactor: BioMAP Diversity Plus: 3C Assay for Tissue Factor Biomarker Activity (AID 2282997); details: BioMAP 3C HUVEC, tissue factor biomarker readout; actives raise or lower the signal
# Outline: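 Tissue Factor measured by ELISA, 24 h after treatment of primary HUVEC in the BioMAP 3C setting.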
# [7] = BSK_3C_uPAR: BioMAP Diversity Plus: 3C Assay for Urokinase-type plasminogen activator receptor (uPAR) Biomarker Activity (AID 2282998); details: BioMAP 3C HUVEC, uPAR biomarker ELISA; actives raise or lower the signal
# Outline: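 Readout: ELISA for surface uPAR. System: human umbilical vein endothelial primary cells, 24 h after chemical exposure. Analysis: bidirectional fit, DMSO baseline.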
# [8] = BSK_3C_VCAM1: BioMAP Diversity Plus: 3C Assay for Vascular cell adhesion molecule 1 (VCAM1) Biomarker Activity (AID 2282999); details: BioMAP 3C HUVEC, VCAM1 ELISA, cytokine-stimulated; actives raise or lower the signal
# Outline: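 HUVEC primary cells, 24 h compound exposure; VCAM-1 by ELISA; gain/loss of signal fitted bidirectionally vs DMSO baseline.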
# [9] = BSK_4H_Eotaxin3: BioMAP Diversity Plus: 4H Assay for Eotaxin 3 Biomarker Activity (AID 2283000); details: primary human endothelial cells (HUVEC); actives raise or lower the signal;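 as to outcome: CCL26 protein level quantified by ELISA in parallel with SRB cytotoxicity check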
# Outline: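 Eotaxin-3 (CCL26) levels were measured by ELISA in HUVEC primary cultures 24 h post-dosing. Gain or loss of signal was fitted in both directions, with DMSO serving as baseline and negative control.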
# [10] = biological target: human Peroxisome Proliferator-activated Receptor delta (PPARd), PPARD (gene 5467) (UniProt Q03181); test: ATG_PPARd_TRANS: Attagene TRANS-FACTORIAL HepG2 Assay for human Peroxisome Proliferator-activated Receptor delta (PPARd) (AID 2283002; active = hit-call score of the fitted dose curve at least 0.9, where 1 is the maximum)
# Outline: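 HepG2 cells transiently transfected with GAL4-UAS multiplexed reporter units driven by exogenous chimeric NR-GAL4 proteins; 24 h compound exposure. Reporter mRNA measured by RT-PCR, 6-FAM primer extension, HpaI digestion and capillary electrophoresis; gain of signal fitted relative to DMSO.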
# [11] = read-out: Intercellular Adhesion Molecule 1 (ICAM1), ICAM1 (gene 3383); test: BSK_3C_ICAM1: BioMAP Diversity Plus: 3C Assay for Intercellular Adhesion Molecule 1 (ICAM1) Biomarker Activity (AID 2283003); details: primary human endothelial cells (HUVEC); actives raise or lower the signal
# Outline: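 ELISA readout of ICAM1 in human umbilical vein endothelial cells in the 3C system, taken 24 h post-dose. Gain or loss of signal versus DMSO was fitted in both directions, with SRB total-protein staining run in parallel.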
# [12] = biological target: human Retinoic Acid Receptor beta (RARb), RARB (gene 5915) (UniProt P10826); test: ATG_RARb_TRANS: Attagene TRANS-FACTORIAL HepG2 Assay for human Retinoic Acid Receptor beta (AID 2283004; active = hit-call score of the fitted dose curve at least 0.9, where 1 is the maximum)
# Outline: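 HepG2 cells were transiently transfected with GAL4-UAS reporter units that report activity of exogenous chimeric NR-Gal4 proteins, then exposed to compound for 24 h. Reporter mRNA was quantified by RT-PCR with capillary electrophoresis fluorescence, as gain of signal over DMSO.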
# [13] = biological target: Peroxisome proliferator-activated receptor gamma (Homo sapiens) (UniProt P37231); test: ATG_PPARg_TRANS: Attagene TRANS-FACTORIAL HepG2 Assay for human Peroxisome Proliferator-activated Receptor-gamma (PPARg) (AID 2283007; active = hit-call score of the fitted dose curve at least 0.9, where 1 is the maximum)
# Outline: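 A TRANS-format multiplexed reporter assay measures activity of an exogenous chimeric NR-Gal4 protein in HepG2 cells. After 24 h of chemical exposure, reporter transcripts are amplified, fluorescently labelled and sized by capillary electrophoresis, with gain of signal scored against DMSO.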
# [14] = biological target: human Retinoic Acid Receptor gamma (RARg), RARG (gene 5916) (UniProt P13631); test: ATG_RARg_TRANS: Attagene TRANS-FACTORIAL HepG2 Assay for human Retinoic Acid Receptor gamma (RARg) (AID 2283009; active = hit-call score of the fitted dose curve at least 0.9, where 1 is the maximum)
# Outline: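 Transactivation of exogenous RARg-Gal4 fusion measured as reporter transcript induction after 24 h in transfected HepG2 cells. RNA reverse-transcribed, amplified, fluorescently labeled and resolved by capillary electrophoresis; increase relative to DMSO.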
# [15] = biological target: Cellular tumor antigen p53 (Homo sapiens) (UniProt P04637); test: ATG_p53_CIS: Attagene CIS-FACTORIAL HepG2 Assay for human p53 Transcription Factor (AID 2282994); details: HepG2 p53 cis-element reporter, Attagene mRNA; actives raise or lower the signal
# Outline: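 Read-out: reporter mRNA by RT-PCR plus capillary electrophoresis with fluorescence detection. Human HepG2 liver cells carried transfected multi-reporter cis-element constructs, dosed 24 h. Gain or loss of signal fitted bidirectionally against DMSO control.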
# [16] = biological target: human Peroxisome Proliferator-activated Receptor alpha (PPARa), PPARA (gene 5465) (UniProt Q07869); test: ATG_PPARa_TRANS: Attagene TRANS-FACTORIAL HepG2 Assay for human Peroxisome Proliferator-activated Receptor alpha (PPARa) (AID 2283001; active = hit-call score of the fitted dose curve at least 0.9, where 1 is the maximum;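 as to AC50: potency for gain of reporter signal over DMSO so agonist or activator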)
# Outline: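 HepG2, transient MRTU transfection, 24 h treatment. RT-PCR → FAM labelling → capillary electrophoresis. Fit vs DMSO, positive direction.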
# [17] = biological target: Nuclear receptor subfamily 1 group I member 2 (Homo sapiens) (UniProt O75469); test: ATG_PXR_TRANS: Attagene TRANS-FACTORIAL HepG2 Assay for human Pregnane X Receptor (PXR) (AID 2283008; active = hit-call score of the fitted dose curve at least 0.9, where 1 is the maximum)
# Outline: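 Trans-factorial format: exogenous NR-Gal4 fusion activity, not endogenous factor, in transfected human HepG2 liver cells. After 24 h dosing, RNA isolated, reverse-transcribed, amplified and resolved by capillary electrophoresis; induction scored versus DMSO.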
# [18] = ATG_Oct_MLP_CIS: Attagene CIS-FACTORIAL HepG2 Assay for human Octamer-Binding Transcription Factor (Oct) (AID 2282993); details: HepG2 Attagene cis-factorial Oct reporter, mRNA; actives raise or lower the signal
# Outline: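 Transfected HepG2 cells, 24 h treatment. Reporter mRNA quantified by RT-PCR–capillary electrophoresis; bidirectional fitting against DMSO.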
# [19] = biological target: Retinoic acid receptor alpha (Homo sapiens) (UniProt P10276); test: ATG_RARa_TRANS: Attagene TRANS-FACTORIAL HepG2 Assay for human Retinoic Acid Receptor alpha (RARa) (AID 2283005; active = hit-call score of the fitted dose curve at least 0.9, where 1 is the maximum)
# Outline: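 HepG2 transiently transfected with multiplex GAL4-UAS reporter units including a human RARa–GAL4 chimera; 24 h compound exposure. Reporter mRNA quantified by RT-PCR, 6-FAM labeling and capillary electrophoresis; gain of signal versus DMSO.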
# [20] = BSK_3C_Proliferation: Cell Proliferation Assessment in the BioMAP Diversity Plus: 3C Assay (AID 2283006); details: primary human endothelial cells (HUVEC);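 also: potency may reflect either rise or fall in cell number versus DMSO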
# Outline: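 Proliferation as total protein: sulforhodamine B (0.1%) stain of TCA-fixed subconfluent human umbilical vein endothelial cells, absorbance 560 nm, 48 h after dosing. Activity fitted in both directions against DMSO baseline.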
# Sequence of Nuclear respiratory factor 1 (Homo sapiens) (Q16656 whole entry, looked up, the tested form may be a part): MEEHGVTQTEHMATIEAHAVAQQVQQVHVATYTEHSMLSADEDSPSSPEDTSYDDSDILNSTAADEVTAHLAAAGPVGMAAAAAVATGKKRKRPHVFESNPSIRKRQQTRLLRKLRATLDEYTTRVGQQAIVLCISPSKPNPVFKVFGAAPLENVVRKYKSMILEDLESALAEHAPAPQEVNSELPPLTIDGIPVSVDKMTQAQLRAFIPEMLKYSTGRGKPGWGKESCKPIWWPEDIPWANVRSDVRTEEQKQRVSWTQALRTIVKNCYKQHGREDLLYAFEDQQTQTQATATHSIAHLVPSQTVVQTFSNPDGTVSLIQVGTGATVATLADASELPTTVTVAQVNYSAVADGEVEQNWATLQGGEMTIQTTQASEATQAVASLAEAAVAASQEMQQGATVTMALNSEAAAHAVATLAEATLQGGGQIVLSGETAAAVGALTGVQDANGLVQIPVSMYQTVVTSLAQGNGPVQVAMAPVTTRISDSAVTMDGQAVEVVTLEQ
# Sequence of Myc proto-oncogene protein (Homo sapiens) (P01106 whole entry, looked up): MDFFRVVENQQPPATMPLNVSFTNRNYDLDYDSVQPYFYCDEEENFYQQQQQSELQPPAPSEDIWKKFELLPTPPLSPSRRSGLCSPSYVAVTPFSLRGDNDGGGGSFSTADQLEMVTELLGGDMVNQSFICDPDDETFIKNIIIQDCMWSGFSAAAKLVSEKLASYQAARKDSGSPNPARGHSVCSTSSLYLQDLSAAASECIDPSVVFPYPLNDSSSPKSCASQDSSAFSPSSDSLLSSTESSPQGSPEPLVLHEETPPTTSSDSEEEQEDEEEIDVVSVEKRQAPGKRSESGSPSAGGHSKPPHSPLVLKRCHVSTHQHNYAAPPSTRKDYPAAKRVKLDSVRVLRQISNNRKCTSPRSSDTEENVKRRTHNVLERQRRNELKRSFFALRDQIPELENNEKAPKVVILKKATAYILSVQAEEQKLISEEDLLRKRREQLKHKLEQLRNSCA
# Sequence of Cellular tumor antigen p53 (Homo sapiens) (P04637 whole entry, looked up): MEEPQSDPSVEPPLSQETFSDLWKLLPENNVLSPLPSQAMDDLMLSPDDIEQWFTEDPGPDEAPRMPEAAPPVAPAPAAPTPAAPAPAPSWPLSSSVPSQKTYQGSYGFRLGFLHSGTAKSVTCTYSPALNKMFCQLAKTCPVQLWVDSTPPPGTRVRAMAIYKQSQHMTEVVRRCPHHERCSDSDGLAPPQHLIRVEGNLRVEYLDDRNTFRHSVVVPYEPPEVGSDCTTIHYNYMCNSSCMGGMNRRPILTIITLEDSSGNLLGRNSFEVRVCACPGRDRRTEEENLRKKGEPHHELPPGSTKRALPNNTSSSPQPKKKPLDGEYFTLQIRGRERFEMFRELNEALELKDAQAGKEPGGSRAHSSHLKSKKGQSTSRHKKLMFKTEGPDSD
# Sequence of Nuclear receptor subfamily 1 group I member 2 (Homo sapiens) (O75469 whole entry, looked up, the tested form may be a part): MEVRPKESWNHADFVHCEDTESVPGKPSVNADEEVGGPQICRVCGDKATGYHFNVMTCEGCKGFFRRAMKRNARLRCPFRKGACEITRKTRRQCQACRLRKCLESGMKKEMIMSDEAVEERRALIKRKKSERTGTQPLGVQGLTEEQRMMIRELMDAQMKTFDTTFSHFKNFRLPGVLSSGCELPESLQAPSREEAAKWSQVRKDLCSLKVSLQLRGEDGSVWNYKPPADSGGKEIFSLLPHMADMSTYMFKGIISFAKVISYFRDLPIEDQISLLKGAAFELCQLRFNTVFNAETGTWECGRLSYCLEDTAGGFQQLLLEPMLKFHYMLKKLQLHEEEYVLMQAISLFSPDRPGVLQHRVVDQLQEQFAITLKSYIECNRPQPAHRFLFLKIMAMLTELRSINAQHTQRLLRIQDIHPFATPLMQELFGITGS
# Sequence of human Retinoic Acid Receptor gamma (RARg), RARG (gene 5916) (P13631 whole entry, looked up, the tested form may be a part): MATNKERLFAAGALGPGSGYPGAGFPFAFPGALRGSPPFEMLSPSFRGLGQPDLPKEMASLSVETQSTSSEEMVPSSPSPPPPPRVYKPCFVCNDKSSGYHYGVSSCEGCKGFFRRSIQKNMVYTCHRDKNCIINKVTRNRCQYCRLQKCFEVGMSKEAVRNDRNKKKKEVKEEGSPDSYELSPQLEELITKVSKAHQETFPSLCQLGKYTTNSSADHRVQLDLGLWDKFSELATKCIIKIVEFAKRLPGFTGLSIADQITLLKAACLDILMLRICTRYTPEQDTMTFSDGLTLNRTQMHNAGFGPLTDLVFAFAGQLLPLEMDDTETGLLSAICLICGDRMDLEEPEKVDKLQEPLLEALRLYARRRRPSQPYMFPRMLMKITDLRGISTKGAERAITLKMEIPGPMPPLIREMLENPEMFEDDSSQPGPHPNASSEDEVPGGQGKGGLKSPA
# Sequence of human Retinoic Acid Receptor beta (RARb), RARB (gene 5915) (P10826 whole entry, looked up, the tested form may be a part): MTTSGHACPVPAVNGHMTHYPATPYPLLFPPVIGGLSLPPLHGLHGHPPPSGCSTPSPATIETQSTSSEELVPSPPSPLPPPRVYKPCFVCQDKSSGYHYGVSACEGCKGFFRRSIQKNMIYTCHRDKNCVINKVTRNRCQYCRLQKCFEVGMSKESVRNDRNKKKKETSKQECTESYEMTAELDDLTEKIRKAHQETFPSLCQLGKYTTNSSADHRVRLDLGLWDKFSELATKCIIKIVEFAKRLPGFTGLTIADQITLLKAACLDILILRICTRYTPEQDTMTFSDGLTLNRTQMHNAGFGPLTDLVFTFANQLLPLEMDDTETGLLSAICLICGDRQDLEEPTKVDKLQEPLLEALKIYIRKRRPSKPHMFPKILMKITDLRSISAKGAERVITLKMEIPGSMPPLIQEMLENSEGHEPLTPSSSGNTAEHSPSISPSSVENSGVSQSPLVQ
# Sequence of human Peroxisome Proliferator-activated Receptor delta (PPARd), PPARD (gene 5467) (Q03181 whole entry, looked up, the tested form may be a part): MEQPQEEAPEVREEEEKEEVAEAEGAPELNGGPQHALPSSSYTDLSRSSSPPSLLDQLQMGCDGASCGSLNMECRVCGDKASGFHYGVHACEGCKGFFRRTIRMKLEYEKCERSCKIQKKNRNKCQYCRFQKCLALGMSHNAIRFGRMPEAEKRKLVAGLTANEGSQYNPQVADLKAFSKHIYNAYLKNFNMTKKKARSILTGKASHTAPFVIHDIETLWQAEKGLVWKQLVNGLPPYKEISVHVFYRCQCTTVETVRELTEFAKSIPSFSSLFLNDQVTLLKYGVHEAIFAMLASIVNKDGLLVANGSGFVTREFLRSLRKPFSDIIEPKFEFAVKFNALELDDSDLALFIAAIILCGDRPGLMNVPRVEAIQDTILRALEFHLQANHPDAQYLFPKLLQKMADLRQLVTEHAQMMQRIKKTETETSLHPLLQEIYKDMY
# Sequence of human Peroxisome Proliferator-activated Receptor alpha (PPARa), PPARA (gene 5465) (Q07869 whole entry, looked up): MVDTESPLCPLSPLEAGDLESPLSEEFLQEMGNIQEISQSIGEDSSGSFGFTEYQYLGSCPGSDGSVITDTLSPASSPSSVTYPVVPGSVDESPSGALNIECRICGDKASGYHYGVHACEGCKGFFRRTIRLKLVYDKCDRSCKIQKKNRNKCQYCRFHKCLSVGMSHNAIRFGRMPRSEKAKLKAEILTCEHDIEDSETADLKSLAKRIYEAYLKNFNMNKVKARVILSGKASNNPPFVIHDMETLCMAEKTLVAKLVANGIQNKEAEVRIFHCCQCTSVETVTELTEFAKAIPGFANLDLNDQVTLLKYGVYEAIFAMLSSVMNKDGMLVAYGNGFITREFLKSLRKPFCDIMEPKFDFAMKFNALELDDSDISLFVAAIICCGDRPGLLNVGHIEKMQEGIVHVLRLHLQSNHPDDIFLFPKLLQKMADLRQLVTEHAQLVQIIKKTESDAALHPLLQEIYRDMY
# Sequence of Peroxisome proliferator-activated receptor gamma (Homo sapiens) (P37231 whole entry, looked up, the tested form may be a part): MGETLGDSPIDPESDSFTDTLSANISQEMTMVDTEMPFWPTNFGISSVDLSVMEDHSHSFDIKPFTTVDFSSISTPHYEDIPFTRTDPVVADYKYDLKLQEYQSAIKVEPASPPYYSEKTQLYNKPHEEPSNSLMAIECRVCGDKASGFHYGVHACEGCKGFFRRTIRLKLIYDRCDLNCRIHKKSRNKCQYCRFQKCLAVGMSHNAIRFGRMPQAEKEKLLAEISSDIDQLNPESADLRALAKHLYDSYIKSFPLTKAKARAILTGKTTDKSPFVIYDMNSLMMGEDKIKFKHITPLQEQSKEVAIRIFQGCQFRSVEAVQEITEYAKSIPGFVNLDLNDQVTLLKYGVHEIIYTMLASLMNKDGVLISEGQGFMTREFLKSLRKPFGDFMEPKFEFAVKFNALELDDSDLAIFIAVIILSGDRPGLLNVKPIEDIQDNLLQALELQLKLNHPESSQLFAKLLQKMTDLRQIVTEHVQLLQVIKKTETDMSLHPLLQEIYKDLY
# Sequence of Retinoic acid receptor alpha (Homo sapiens) (P10276 whole entry, looked up, the tested form may be a part): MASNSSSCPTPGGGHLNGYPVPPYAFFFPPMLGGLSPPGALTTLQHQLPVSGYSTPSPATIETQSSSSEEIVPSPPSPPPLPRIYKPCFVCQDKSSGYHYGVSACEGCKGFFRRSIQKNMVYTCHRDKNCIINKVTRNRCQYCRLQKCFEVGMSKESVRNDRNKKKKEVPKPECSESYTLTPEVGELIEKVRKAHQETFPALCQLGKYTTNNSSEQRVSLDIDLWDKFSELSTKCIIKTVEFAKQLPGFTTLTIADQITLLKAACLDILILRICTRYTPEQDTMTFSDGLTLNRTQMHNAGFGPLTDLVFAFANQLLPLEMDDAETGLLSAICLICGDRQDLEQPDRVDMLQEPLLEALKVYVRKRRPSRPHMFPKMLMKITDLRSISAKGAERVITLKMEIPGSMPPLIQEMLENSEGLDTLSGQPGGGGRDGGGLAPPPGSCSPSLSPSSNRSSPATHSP
smiles,measurement,setting,value
C=CC(F)(F)C(F)(F)C(F)(F)C(F)(F)C(F)(F)C(F)(F)C(F)(F)C(F)(F)C=C,outcome,[1],inactive
same,outcome,[2],inactive
same,outcome,[3],inactive
same,outcome,[4],inactive
same,outcome,[5],inactive
same,outcome,[6],inactive
same,outcome,[7],inactive
same,outcome,[8],inactive
same,outcome,[9],inactive
same,outcome,[10],inactive
same,outcome,[11],inactive
same,outcome,[12],inactive
same,outcome,[13],inactive
same,outcome,[14],inactive
O=S(=O)(OCC(F)F)C(F)(F)F,outcome,[1],inactive
same,outcome,[2],inactive
same,outcome,[3],inactive
same,outcome,[4],inactive
same,outcome,[5],inactive
same,outcome,[15],inactive
same,outcome,[7],inactive
same,outcome,[9],inactive
same,outcome,[16],inactive
same,outcome,[10],inactive
same,outcome,[11],inactive
same,outcome,[13],inactive
same,outcome,[17],inactive
CCCCC(CC)COP(=O)(O)OCC(CC)CCCC (stereo unspecified),outcome,[1],inactive
same,outcome,[2],inactive
same,outcome,[3],inactive
same,AC50,[5],26.6 µM (active)
same,outcome,[18],inactive
same,outcome,[6],inactive
same,outcome,[7],inactive
same,outcome,[8],inactive
same,outcome,[9],inactive
same,AC50,[16],16.5 µM (active)
same,outcome,[11],inactive
same,AC50,[13],7.51 µM (active)
same,AC50,[17],15.4 µM (active)
CCc1ccc(C(c2ccc(CC)cc2)C(Cl)Cl)cc1,outcome,[1],inactive
same,outcome,[2],inactive
same,outcome,[3],inactive
same,AC50,[5],56.5 µM (active)
same,outcome,[15],inactive
same,outcome,[6],inactive
same,AC50,[7],12.2 µM (active)
same,AC50,[9],14.1 µM (active)
same,outcome,[10],inactive
same,outcome,[11],inactive
same,outcome,[13],inactive
same,AC50,[17],3.55 µM (active)
CCCCCC=O,outcome,[1],inactive
same,outcome,[2],inactive
same,outcome,[3],inactive
same,outcome,[5],inactive
same,outcome,[15],inactive
same,outcome,[16],inactive
same,outcome,[10],inactive
same,outcome,[13],inactive
CNC(=S)NC,outcome,[1],inactive
same,outcome,[2],inactive
same,outcome,[3],inactive
same,outcome,[4],inactive
same,outcome,[5],inactive
same,outcome,[15],inactive
same,outcome,[10],inactive
same,outcome,[12],inactive
same,outcome,[13],inactive
same,outcome,[17],inactive
CN(C)Cc1ccccc1O,outcome,[1],inactive
same,outcome,[2],inactive
same,outcome,[3],inactive
same,outcome,[5],inactive
same,outcome,[16],inactive
same,outcome,[10],inactive
same,outcome,[13],inactive
same,outcome,[17],inactive
C(=C(c1ccccc1)c1ccccc1)c1ccccc1,outcome,[1],inactive
same,outcome,[2],inactive
same,outcome,[3],inactive
same,outcome,[4],inactive
same,AC50,[5],25.2 µM (active)
same,outcome,[15],inactive
same,outcome,[10],inactive
same,outcome,[13],inactive
same,AC50,[17],7.71 µM (active)
same,outcome,[14],inactive
FC(F)(F)C(F)(F)C(F)(F)C(F)(F)C(F)(F)C(F)(F)CCS,outcome,[1],inactive
same,outcome,[2],inactive
same,outcome,[3],inactive
same,outcome,[4],inactive
same,outcome,[5],inactive
same,outcome,[6],inactive
same,outcome,[7],inactive
same,outcome,[8],inactive
same,outcome,[9],inactive
same,outcome,[16],inactive
same,outcome,[10],inactive
same,outcome,[11],inactive
same,outcome,[13],inactive
same,outcome,[17],inactive
Cc1cc(C)cc(O)c1,outcome,[1],inactive
same,outcome,[2],inactive
same,outcome,[3],inactive
same,outcome,[5],inactive
same,outcome,[16],inactive
same,outcome,[12],inactive
same,outcome,[19],inactive
same,outcome,[13],inactive
same,outcome,[17],inactive
same,outcome,[14],inactive
C=CC(=O)OCC(F)(F)C(F)(F)C(F)(F)C(F)(F)C(F)(F)C(F)(F)C(F)(F)F,outcome,[1],inactive
same,outcome,[2],inactive
same,outcome,[3],inactive
same,outcome,[4],inactive
same,AC50,[5],50 µM (active)
same,outcome,[6],inactive
same,outcome,[7],inactive
same,outcome,[8],inactive
same,outcome,[9],inactive
same,outcome,[16],inactive
same,outcome,[10],inactive
same,outcome,[11],inactive
same,AC50,[20],30 µM (active)
same,outcome,[13],inactive
same,outcome,[17],inactive
O=C(OCCOCCOCCOC(=O)c1ccccc1)c1ccccc1,outcome,[1],inactive
same,outcome,[2],inactive
same,outcome,[3],inactive
same,outcome,[4],inactive
same,outcome,[5],inactive
same,outcome,[15],inactive
same,outcome,[12],inactive
same,outcome,[13],inactive
Nc1ccc(S(=O)(=O)Nc2nccs2)cc1,outcome,[1],inactive
same,outcome,[2],inactive
same,outcome,[3],inactive
same,outcome,[4],inactive
same,outcome,[5],inactive
same,outcome,[15],inactive
same,outcome,[16],inactive
same,outcome,[10],inactive
same,outcome,[13],inactive
same,outcome,[17],inactive
same,outcome,[14],inactive

# Source: PubChem BioAssay (EPA / NIEHS)
